Screens (PubChem BioAssay)
HTT aggregate = inhibitors of mutant huntingtin aggregate formation in PC12 cells. PC12 HttQ103-GFP aggregates, Acumen cytometry, 40 h. Potency, µM (highest dose often 46.1 µM), usual class: inhibitors. 220,000 compounds, 1.1% hits; note: nearly all actives have a fitted effect of over 60% in size
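Aggregates are detected as GFP objects 1–25 µm with signal 6 STDEV over background in lysates of induced PC12 cells. These carry Huntingtin exon 1 with 103 glutamines fused to GFP under an ecdysone promoter; compounds titrated.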
HepG2 viability = HepG2 cytotoxicity, counter-screen for TGF-b inhibitors | HepG2 CAGA-GFP viability, ATP luminescence, 18 h | Potency, µM (series often up to 46.1 µM), actives largely listed as cytotoxic | 410,000 compounds, 0.76% hits | AID 588856
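HepG2 CAGA-GFP cells (1000/well, DMEM with 1% FBS) received compound, then TGF-beta at 500 pg/mL final, and were incubated 18 hours at 37 degrees C. Viability was read by CellTiter-Glo luminescence. Media-only wells were set as complete cell-killing and DMSO as no toxicity.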
TGFb SMAD3 inh = inhibitors of TGF-b signaling | HepG2 CAGA-GFP TGF-b/SMAD3 reporter, GFP fluorescence, 18 h; TGF-beta stimulated, 500 pg/mL final | Potency, µM (top dose mostly 46.1 µM), usual class: inhibitors | 410,000 compounds, 1.2% hits; note: nearly all actives have a fitted effect of over 65% in size
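Smad-responsive CAGA-GFP expression was quantified in HEPG2 cells exposed to compounds and 500 pg/mL final TGF-beta for 18 h at 37 degrees C; unstimulated wells defined full inhibition.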
S2 tox = viability counter-screen for ATXN expression inhibitors | Potency, µM (highest dose often 56.7 µM), most hits filed as cytotoxic | AID 651635 | 400,000 compounds, 0.49% hits | S2 cells (HEK-293 line with an ATXN2-luciferase reporter) viability, CellTiter-Fluor protease fluorescence, 24 h; note: nearly all actives have a fitted effect of over 40% in size
ATXN2 expr inh = reduces ATXN2 reporter expression in HEK-293 cells; AID 1745845; 360,000 compounds, 0.72% hits; Potency, µM (doses to about 57 µM), actives largely listed as inhibitors; HEK-293 ATXN2-luciferase reporter, luminescence, 24 h; note: nearly all actives have a fitted effect of over 55% in size
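ATXN2-luciferase reporter cells (luciferase flanked by upstream and downstream ATXN2 gene portions) were treated 24 h at 37 °C with compounds at up to 57 uM. SteadyGlo luminescence gave expression; GF-AFC fluorescence gave viability.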
HTT cytoprotect = cytoprotection in Huntington HTT-Q103 PC12 cell model | AID 1471 | PC12 HTT-Q103 induced, cytoprotection, ATP luminescence, 40 h | 230,000 compounds, 0.14% hits | Potency, µM (titrated, usually from 56.4 µM), hits mostly activators; note: nearly all actives have a fitted effect of over 45% in size
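Quantitative HTS on tebufenozide-induced (100 nM) PC12 cells expressing HTTQ103 exon 1–GFP; compounds tested as a concentration series; survival measured via cellular ATP.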
Numbers stand for hits; n = inactive; u = inconclusive; x = no result shown; ! = a repeat was not active; [ ] = dose if it differs, or a comment. Hits are enriched below; roughly 2.8% of the tested compounds scored in any of these assays. Calls come from the whole dose curve; as a rule, active = well fitted curve in the direction sought with a large enough effect; inconclusive = small, poorly fitted or top-dose-only effect, or another doubt; inactive = no such curve, though single readings can be large; an effect the other way counts as inactive or inconclusive.

SMILES | HTT aggregate | HepG2 viability | TGFb SMAD3 inh | S2 tox | ATXN2 expr inh | HTT cytoprotect
CC(C)(C)n1ncc2c(=O)n(Cc3cc(Cl)ccc3Cl)cnc21 | x | n | n | x | x | x
Cc1ccc([N+](=O)[O-])cc1S(=O)(=O)N(C)N=Cc1cnc2ccc(Br)cn12 | x | x | x | x | 0.049µM | x
O=C(/C=C/c1ccccc1)CC(O)(c1ccccc1)C(F)(F)C(F)F (stereo not drawn) | n | n | 13µM | u | u | n
COc1ccc2c(c1)-c1nc(-n3ncc(C(=O)N(C)CCO)c3C3CC3)ncc1CC2 | x | x | x | n | x | x
COc1ccc(CN(C)C[C@@H]2OCCCC[C@H](C)Oc3ccc(NC(=O)Nc4ccc(F)cc4)cc3C(=O)N([C@H](C)CO)C[C@H]2C)cc1 | x | 25µM | u | 18µM | u | x
O=C(c1ccccc1)c1coc2c1C(=O)c1ccccc1C2=O | u | 10µM | u | n | n | x
COc1ccc(OC)c(Nc2nc(NCCCN(C)C)nc(N)c2[N+](=O)[O-])c1 | n[9.22 µM] | 16µM | u | n | u | n[10 µM]
CCC1=NN(C(=O)c2ccc([N+](=O)[O-])cc2)C(O)(c2ccccc2)C1 (stereo not drawn) | x | 13µM | u | 28µM | u | x
Cc1cccc(N2C(=O)CCSC23C(=O)N(Cc2ccc(F)cc2)c2ccccc23)c1 (stereo not drawn) | x | 18µM | u | x | x | x
Nc1c(C(=O)N2CCOCC2)sc2nc3c(cc12)CCCC3 | x | n | n | n | 3.2µM | x
Oc1ccc(Br)cc1C1C=C(c2ccc3c(c2)OCO3)NC(c2ccc(F)c(Br)c2)N1 (stereo not drawn) | x | n | 7.9µM | x | x | x
CC(C)c1ccc(/C=C/c2[nH]c(=O)[nH]c(=O)c2[N+](=O)[O-])cc1 | x | 16µM | u | n | x | x
c1cn(-c2ncnc3ccc(-c4ccoc4)cc23)cn1 | x | x | x | x | x | 2.5µM
O=C(CN1C2=NCCCN2c2ccccc21)c1ccc([N+](=O)[O-])cc1 | n | 16µM | u | n | u | n
CCc1nnc(NC(=O)c2nc(S(=O)(=O)Cc3ccccc3)ncc2Cl)s1 | x | n | u | u | u | x
COC(=O)C(C(=O)OC)[C@@H]1c2ccccc2[C@H]2C(=C[C@@H](C)[C@H]3C(=O)N(c4ccccc4)C(=O)[C@H]32)N1C(=O)OC | x | x | x | x | x | n[10 µM]
CNc1ccc(Br)cc(C(=O)/C=C/c2cc(OC)ccc2OC)c1=O | n[9.22 µM] | n | 15.8µM | x | u | n[10 µM]
CO[C@H]1OC2O[C@@]3(C)CC[C@H]4[C@H](C)CC[C@@H]([C@H]1C)[C@@]24OO3 (stereo partly drawn) | n | x | x | x | x | n
O=C(CSc1n[nH]c(-c2ccccn2)n1)Nc1cccc(Cl)c1 | x | n | u | n | 10µM | x
CCOc1ccc(NC(=S)N=Nc2c(O)[nH]c3ccccc23)cc1 | u | 8.9µM | 7.9µM | u | n | n
COC(=O)[C@@H]1CCCN1Cc1ccc2c(c1)CN(Cc1ccccc1F)CCO2 | x | x | x | n | x | x
O=[N+]([O-])c1ccccc1/C=C1\C=Cc2ccccc21 | x | n | n | x | x | x
CCCc1cc(-c2n[nH]c(C)c2-c2ccc(C(=O)OCC)o2)c(O)cc1O | n | n | 14µM | u | u | n
Cc1ccnc2ccccc12 | x | n | n | x | x | x
COc1ccc(-c2ccccc2C2C3C=CCCC3(C)C(=O)N2Cc2ccccc2)cc1 (stereo not drawn) | x | n | u | x | x | x
SMILES | HTT aggregate | HepG2 viability | TGFb SMAD3 inh | S2 tox | ATXN2 expr inh | HTT cytoprotect
COc1ccc(Cl)cc1N1C(=O)[C@@H]2C[C@H]1CN2Cc1nc2ccccc2nc1C | x | x | x | n | x | x
CC(=O)c1cc(C)c(OC(=O)c2ccccc2)c(C)c1 | x | n | n | n | n | x
Cc1cc(N2CCN(C)CC2)ccc1NC(=O)c1ccc(-c2ccc(Cl)cc2)o1 | x | 11.2µM | u | n | u | x
Cc1c(C(=O)N(C)C2CCOC2)sc2ncnc(NCC3(c4ccccc4)CCOCC3)c12 (stereo not drawn) | x | x | x | n | x | x
O=C(O)c1ccc(S(=O)(=O)N2CCCc3ccccc32)cc1 | x | n | n | n | n | x
Cc1cc(C)nc(NS(=O)(=O)c2ccc(NC(=O)c3cccs3)cc2)n1 | n | n | n | n | n | n
CN(CCCNC(=O)c1cc2c(Cl)nc3ccccc3c2s1)Cc1ccccc1 | u | 16µM! | u | u | u | n
Cc1c(C(=O)N(C)Cc2nccs2)sc2ncnc(NCC3CCCO3)c12 (stereo not drawn) | x | x | x | n | x | x
CC(C)(C)CC(C)(C)N=C1NS(=O)(=O)c2cc([N+](=O)[O-])ccc21 | n | n | n | n | u | n
CCC(COC)NC(=O)c1cnn(-c2ncc3c(n2)-c2ccccc2CCC3)c1C (stereo not drawn) | x | x | x | n | x | x
CN(C)CCn1c(C(=O)Nc2ccccc2)cc2ccccc21 | 3.2µM | n | n | n | n | n
COc1cc2c(Nc3ccc(Br)cc3F)ncnc2cc1OCC1CCN(C)CC1 | 13µM | x | x | n | 31µM! | n
O=C(NCc1nc(-c2ccc(C(F)(F)F)cc2)no1)Nc1ccc(OC(F)(F)F)cc1 | n[9.22 µM] | n | 11µM | u | u | n[10 µM]
N[C@H](CS(=O)O)C(=O)O | x | x | x | x | x | n[1.9 µM]
CCc1ccc(S(=O)(=O)Nc2ccc(O)c3ccccc23)cc1 | x | n | u | n | x | x
OC(CNCc1ccco1)Cn1c2ccccc2c2ccccc21 (stereo not drawn) | n | 18µM | u | n | n | n
COc1ccc(CCNC(=O)c2cnn(-c3nccc(-c4cccs4)n3)c2C)cc1OC | x | x | x | n | x | x
c1cnc2c(c1)ccc1cccnc12 | 7.94µM | n | u | u | 5.62µM! | n[10 µM]
COc1ccc(-c2cn[nH]c2-c2ccc(OCc3ccccc3F)cc2O)cc1OC | n[9.22 µM] | n | 15.8µM | u | u | n[10 µM]
COc1cccc(/C=N/NC(=O)c2ccc3nc[nH]c3c2)c1O | n[9.22 µM] | n | n | n | n | n[10 µM]
CCc1cc(-c2n[nH]c(C)c2-c2ccc3c(c2)OCCO3)c(O)cc1O | x | x | x | x | 6.1µM | n
CN1CCN(C2=C(Cl)C(=O)N(C3CCCCC3)C2=O)CC1 | n[9.22 µM] | n | 13µM | n | n | n[10 µM]
CCc1nnc(NC(=O)CSc2nccn2Cc2ccc(C)cc2)s1 | x | n | n | n | n | x
O=C(Nc1ccc(CN2CCOCC2)cc1)c1ccc(-c2ccc(Br)cc2)o1 | n | 10µM | u | u | u | n[0.074 µM]
Cc1ccc(CNc2nc(CN3CCSCC3)nc3ccccc23)o1 | x | x | x | n | x | x
Cc1nc(NC2=NCN(CCCN3CCOCC3)CN2)nc2c(C)cccc12 | n | n | 16µM | u | u | n
